Experimental findings from PubChem BioAssay (EPA / NIEHS) are described below.

Results filed as inconclusive are left out. The source made the active and inactive calls. How the source made its calls: active means hit-call score of the fitted dose curve at least 0.9, where 1 is the maximum; inconclusive means response in the unintended direction; inactive means score below 0.9.

The assay in a line: ACEA_ER_AUC_viability: ACEA Biosciences xCELLigence Real-Time Cell Analysis on Estrogen Receptor Agonism for Viability (AID 2283782).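 Further: continuous compound exposure with impedance area under curve over 80 h; hit means loss of impedance signal meaning reduced cell growth or viability.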 In a few lines:
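T47D cells preconditioned in phenol red-free RPMI with charcoal-stripped FBS, then dosed with 8-point 1:4 series from 100 uM (up to 0.5% DMSO). Impedance monitored up to ~80 h; area-under-curve loss versus DMSO taken as viability.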
As to `C1CCSC1`, the outcome was inactive.
On the same count and under the same terms, the value for `Cc1cccc(C(C)(C)C)c1O` was “inactive”; that for `CC1=CC(C)C(C=O)CC1` (stereo not drawn) was “inactive”.
For `COC(OC)(C(=O)c1ccccc1)c1ccccc1`, the AC50 is 64 µM (active).
As to `Nc1nc(N)nc(-c2ccccc2)n1`, the result was inactive.
On the same count and under the same terms, the value for `O=C1CCCN1C1CCCCC1` was “inactive”.
On to `CC(=O)C(C)C`, for which the compound was called inactive.
Regarding `CC(C)OC(=O)c1ccccc1`, the compound was called inactive.
On the same count and under the same terms, the value for `Nc1ccnc(=O)[nH]1` was “inactive”; that for `O=C1c2ccccc2C(=O)c2cc(S(=O)(=O)O)ccc21` was “inactive”.
Regarding `CC(C)C(=O)OCCOc1ccccc1`, the compound was called inactive.
In the case of `CCCCCCCC(=O)OCC`, the result was inactive.
Same read-out and setting: the value for `CC(C)(CO)C(O)C(=O)NCCCO` (stereo not drawn) was “inactive”.
Consider `C[N+](C)(C)CCCNS(=O)(=O)C(F)(F)C(F)(F)C(F)(F)C(F)(F)C(F)(F)C(F)(F)C(F)(F)C(F)(F)F`, for which the AC50 was 111 µM (active).
As for `O=S(=O)(O)c1ccc(Nc2nc(Nc3ccc(C=Cc4ccc(Nc5nc(Nc6ccc(S(=O)(=O)O)cc6)nc(N(CCO)CCO)n5)cc4S(=O)(=O)O)c(S(=O)(=O)O)c3)nc(N(CCO)CCO)n2)cc1`, the result was inactive.
Still for that read-out and setting: the value for `CC(C)CCOCc1ccccc1` was “inactive”.
On to `CC(C)CO`, for which the result was inactive.
Still for that read-out and setting: the value for `CCN1CCCC1=O` was “inactive”.
Consider `C=C(C)C(=O)OCC(O)COc1ccc(C(C)(C)c2ccc(OCC(O)COC(=O)C(=C)C)cc2)cc1` (stereo not drawn), for which the AC50 is 30.3 µM (active).
For `Nc1ncnc2nc[nH]c12`, the compound was classed as inactive.
With `CCCC1CCCC(=O)O1` (stereo not drawn), the call was inactive.
On to `c1ccc2cnccc2c1`, for which the call was inactive.
`CC1=C(O)C(=O)C(C)O1` (stereo not drawn): the concentration at half-maximal activity (AC50) was 66.8 µM (active).
In the case of `CC(=O)CC(=O)Nc1ccccc1C`, the call was inactive.
On the same count and under the same terms, the value for `O=C(Cl)c1c(Cl)c(Cl)c(C(=O)Cl)c(Cl)c1Cl` was “inactive”.
Take `C=CCNCC=C`: the AC50 is 50.5 µM (active).
For `Cc1c(Cl)cccc1Cl`, the outcome was inactive.
With `COc1nccnc1CC(C)C`, the result was inactive.
Regarding `C=CC(=O)OCC(C)OCC(C)OCC(C)OC(=O)C=C` (stereo not drawn), the concentration at half-maximal activity (AC50) was 21.3 µM (active).
With `OCCCc1ccccc1`, the compound was classed as inactive.
On the same count and under the same terms, the value for `CC1(C)CCC[C@]2(C)[C@H]3CC(=O)O[C@]3(C)CC[C@@H]12` was “inactive”.
For the compound `CCC1(C)C(=O)N(Cl)C(=O)N1Cl` (stereo not drawn), the AC50 is 81.4 µM (active).
The same measure, in the same setting: the value for `CCN(CC)c1cccc(C)c1` was 27.9 µM (active).
Take `CC(c1cc(C(C)(C)C)cc(C(C)(C)C)c1O)c1cc(C(C)(C)C)cc(C(C)(C)C)c1O`: the compound was called inactive.
Still for that read-out and setting: the value for `Cc1cc(C)c(C=O)c(C)c1` was “inactive”.
In the case of `CCOC(=O)[C@H](O)[C@@H](O)C(=O)OCC`, the AC50 is 50 µM (active).
Consider `CC1C(C)(C)C2=C(C(=O)CCC2)C1(C)C` (stereo not drawn), for which the call was inactive.
In the case of `CCc1cccc(C)c1N(C(=O)CS(=O)(=O)O)C(C)COC` (stereo not drawn), the AC50 was 50 µM (active).
